In PubChem BioAssay (EPA / NIEHS):
Where “and” joins values, the source holds several entries; their conditions need not be identical. Equal values may be shown once. Records with an inconclusive call do not appear. Calls of active or inactive are those of the source. Rule for the calls, unless noted: active = hit-call score of the fitted dose curve at least 0.9, where 1 is the maximum; inconclusive = response in the unintended direction; inactive = score below 0.9.

Tests used:
[1] = biological target: Androgen receptor (Homo sapiens) (UniProt P10275); assay: ATG_AR_TRANS: Attagene TRANS-FACTORIAL HepG2 Assay for human Androgen Receptor (AR) (AID 2282973); settings: HepG2 Attagene TRANS-FACTORIAL AR reporter transcription
Method in brief: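 Readout is reporter transcript abundance, quantified by fluorescent RT-PCR products separated on capillary electrophoresis. Human HepG2 liver cells carried transiently transfected NR-Gal4 chimera plus GAL4-UAS reporter constructs and were dosed for 24 h; activity scored upward versus DMSO.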

[2] = biological target: Estrogen receptor beta (Homo sapiens) (UniProt Q92731); assay: OT_ER_ERbERb_0480: Odyssey Thera (OT) 8-hour HEK293T Protein-Complementation Assay for Estrogen Receptor-beta/-beta Homodimer (AID 2283357);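 note: active means signal gain over DMSO baseline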
Method in brief: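 Cells (HEK293T, stable ER-beta LBD PCA pair) are treated 8 hours, fixed and Draq5-stained; signal is fluorescence intensity increase relative to vehicle, fitted in the gain direction.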

[3] = biological target: Retinoic acid receptor RXR-alpha (Homo sapiens) (UniProt P19793); assay: OT_NURR1_NURR1RXRa_0480: Odyssey Thera (OT) 8-hour HEK293T Protein Complementation Assay for Nurr1/retinoid X receptor (RXR) (AID 2283385)
Method in brief: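 HEK293T cells expressing Nurr1 and RXRα fused to reporter fragments were dosed with compound for 8 hours. Complex formation was read as fluorescence intensity and analysed as gain of signal against DMSO as baseline.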

[4] = biological target: Retinoic acid receptor RXR-alpha (Homo sapiens) (UniProt P19793); assay: OT_NURR1_NURR1RXRa_1440: Odyssey Thera (OT) 24-hour HEK293T Protein Complementation Assay for Nurr1/retinoid X receptor (RXR) (AID 2283386)
Method in brief: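 HEK293T cells were dosed with compound and read 24 h later by fluorescence intensity in a protein-fragment complementation format, where Nurr1–RXRα interaction reconstitutes a split reporter. Activity was fitted as gain of signal relative to DMSO baseline.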

[5] = biological target: human Dopamine Transporter (DAT), SLC6A3 (gene 6531) (UniProt Q01959); assay: NVS_TR_hDAT: NovaScreen (NVS) Transporter Assay for human Dopamine Transporter (DAT) (AID 2283374);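 note: activity means loss of bound radioligand signal relative to DMSO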
Method in brief: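 Test chemicals were first screened in duplicate at 25 uM, with actives retested as concentration series. Displacement of a specific radioligand from cell-free human dopamine transporter was measured after 1 h by filtration and scintillation counting.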

[6] = read-out: Secreted IgG (sIgG), gene 3500; assay: BSK_BT_sIgG: BioMAP Diversity Plus: BT Assay for Secreted IgG (sIgG) Biomarker Activity (AID 2284226; active = hit-call score of the fitted dose curve at least 0.9, where 1 is the maximum; inactive = score below 0.9); settings: primary human B cells with PBMC
Method in brief: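 B cells co-cultured with PBMC were dosed with chemical and secreted IgG quantified by ELISA at 24 h. Activity was fitted in the positive direction relative to DMSO as negative control and baseline.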

[7] = read-out: Tumor necrosis factor (Homo sapiens) (UniProt P01375); assay: BSK_BT_xTNFa: BioMAP Diversity Plus: BT Assay for Tumor necrosis factor alpha (TNF-alpha) Biomarker Activity (AID 2284230; active = hit-call score of the fitted dose curve at least 0.9, where 1 is the maximum; inactive = score below 0.9); settings: primary human B cells with PBMC
Method in brief: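 Read-out: Luminex xMAP quantitation of secreted TNF-alpha from a B cell/PBMC co-culture 24 h after compound addition. Signal analysed relative to DMSO vehicle, positive fitting direction.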

[8] = read-out: Vascular cell adhesion molecule 1 (VCAM1), VCAM1 (gene 7412); assay: BSK_MyoF_VCAM1: BioMAP Diversity Plus: MyoF Assay for Vascular cell adhesion molecule 1 (VCAM1) Biomarker Activity (AID 2284231; active = hit-call score of the fitted dose curve at least 0.9, where 1 is the maximum; inactive = score below 0.9); settings: primary human lung fibroblasts
Method in brief: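 MyoF system, lung fibroblasts; 24 h post-dose; VCAM-1 by ELISA; gain-of-signal fit vs DMSO baseline.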

[9] = read-out: Collagen I, COL1A1 (gene 1277); assay: BSK_MyoF_CollagenI: BioMAP Diversity Plus: MyoF Assay for Collagen I Biomarker Activity (AID 2284238; active = hit-call score of the fitted dose curve at least 0.9, where 1 is the maximum; inactive = score below 0.9); settings: primary human lung fibroblasts
Method in brief: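 ELISA readout of Collagen I after 24 h chemical treatment of primary human lung fibroblast cultures; gain of signal scored relative to DMSO vehicle baseline.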

[10] = read-out: Interleukin 17F (IL17F), IL17F (gene 112744); assay: BSK_BT_xIL17F: BioMAP Diversity Plus: BT Assay for Interleukin 17F (IL17F) Biomarker Activity (AID 2284243; active = hit-call score of the fitted dose curve at least 0.9, where 1 is the maximum; inactive = score below 0.9); settings: primary human B cells with PBMC
Method in brief: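 Secreted IL-17F, read on LumineX xMAP beads, was taken as the endpoint. Cultures combined human B cells and peripheral blood mononuclear cells, sampled 24 hours after dosing, with DMSO serving as negative control.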

[11] = read-out: Actin alpha 1 (ACTA1), ACTA1 (gene 58); assay: BSK_MyoF_ACTA1: BioMAP Diversity Plus: MyoF Assay for Actin alpha 1 (ACTA1) Biomarker Activity (AID 2284244; active = hit-call score of the fitted dose curve at least 0.9, where 1 is the maximum; inactive = score below 0.9); settings: primary human lung fibroblasts
Method in brief: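 Human lung fibroblasts (MyoF system) dosed with test chemical for 24 h; α-SMA measured by ELISA. Gain of signal fitted relative to DMSO negative control as baseline.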

[12] = read-out: Basic fibroblast growth factor (bFGF), FGF2 (gene 2247); assay: BSK_MyoF_bFGF: BioMAP Diversity Plus: MyoF Assay for Basic fibroblast growth factor (bFGF) Biomarker Activity (AID 2284246; active = hit-call score of the fitted dose curve at least 0.9, where 1 is the maximum; inactive = score below 0.9); settings: primary human lung fibroblasts
Method in brief: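 Human lung fibroblasts were dosed with chemicals and bFGF was quantified by ELISA 24 h later. Activity was fitted in the gain-of-signal direction relative to DMSO as negative control and baseline. Parallel SRB total-protein staining tracked overt cytotoxicity.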

[13] = read-out: Interleukin-8 (IL8), CXCL8 (gene 3576); assay: BSK_MyoF_IL8: BioMAP Diversity Plus: MyoF Assay for Interleukin-8 (IL8) Biomarker Activity (AID 2284261; active = hit-call score of the fitted dose curve at least 0.9, where 1 is the maximum; inactive = score below 0.9); settings: primary human lung fibroblasts
Method in brief: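 Lung fibroblasts (human primary) → chemical exposure → 24 h → IL-8 measured by ELISA. Signal increase scored versus DMSO control.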

[14] = read-out: Decorin, DCN (gene 1634); assay: BSK_MyoF_Decorin: BioMAP Diversity Plus: MyoF Assay for Decorin Biomarker Activity (AID 2284265; active = hit-call score of the fitted dose curve at least 0.9, where 1 is the maximum; inactive = score below 0.9); settings: primary human lung fibroblasts
Method in brief: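 ELISA readout of decorin, 24 h post-dosing; primary human lung fibroblast (MyoF) culture; gain-of-signal fit vs DMSO baseline.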

[15] = BSK_MyoF_SRB: Viability Assessment in the BioMAP Diversity Plus: MyoF Assay (AID 2284267; active = hit-call score of the fitted dose curve at least 0.9, where 1 is the maximum; inactive = score below 0.9;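 note: total protein by SRB absorbance in parallel cultures as cytotoxicity measure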); settings: primary human lung fibroblasts
Method in brief: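 Human lung fibroblasts dosed with chemical and assessed 24 h later for overt cytotoxicity in parallel cultures. Total protein quantified by sulforhodamine B staining (0.1% SRB after 10% TCA fixation), read at 560 nm, analysed in positive direction versus DMSO baseline.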

[16] = biological target: human Retinoic Acid Receptor beta (RARb), RARB (gene 5915) (UniProt P10826); assay: ATG_RARb_TRANS: Attagene TRANS-FACTORIAL HepG2 Assay for human Retinoic Acid Receptor beta (AID 2283004)
Method in brief: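 Readout is reporter mRNA induction: RNA reverse-transcribed, PCR-amplified, FAM-labelled, HpaI-cut and resolved by capillary electrophoresis. Transiently transfected HepG2 cells carrying exogenous NR–Gal4 chimeras were dosed for 24 h; activity fitted upward relative to DMSO.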

[17] = biological target: Retinoic acid receptor alpha (Homo sapiens) (UniProt P10276); assay: ATG_RARa_TRANS: Attagene TRANS-FACTORIAL HepG2 Assay for human Retinoic Acid Receptor alpha (RARa) (AID 2283005)
Method in brief: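 Reporter transcripts, measured by RT-PCR with fluorescent labeling and capillary electrophoresis after 24 h dosing, reflect activity of an exogenous human RARa–GAL4 fusion in transiently transfected HepG2. Fitted for increase relative to DMSO.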

[18] = biological target: human Retinoic Acid Receptor gamma (RARg), RARG (gene 5916) (UniProt P13631); assay: ATG_RARg_TRANS: Attagene TRANS-FACTORIAL HepG2 Assay for human Retinoic Acid Receptor gamma (RARg) (AID 2283009)
Method in brief: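 HepG2 cells transiently transfected with multiplexed reporter units expressing chimeric RARg-GAL4 and GAL4-UAS-driven reporters; 24 h compound exposure. Reporter mRNA quantified by RT-PCR with fluorescent labelling and capillary electrophoresis; gain-of-signal fitted relative to DMSO baseline.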

[19] = biological target: Nuclear receptor subfamily 1 group I member 2 (Homo sapiens) (UniProt O75469); assay: NVS_NR_hPXR: NovaScreen (NVS) Nuclear Receptor Binding Assay for human Pregnane X Receptor (PXR) (AID 2283365);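 note: a drop in FRET signal versus DMSO baseline means the compound binds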
Method in brief: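 TR-FRET signal read at 2 h in a cell-free human PXR binding format. DMSO served as negative control and baseline; activity scored as signal loss. Single-concentration duplicate screen (25 uM), then concentration-response follow-up.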

[20] = CEETOX_H295R_MTT_cell_viability: Viability Assessment in the CeeTox HT-H295R MTT Assay (AID 2283718; active = hit-call score of the fitted dose curve at least 0.9, where 1 is the maximum; inactive = score below 0.9;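 note: curve fitted both ways so AC50 may mark viability loss or gain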)
Method in brief: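 MTT reduction (0.5 mg/ml, 4 h at 37 C; absorbance at 570 and 650 nm) gave viability as background-corrected percent change versus controls. H295R cells had 48 h forskolin (10 uM) prestimulation, then 48 h chemical exposure at 0.1% DMSO.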

Sequence of Tumor necrosis factor (Homo sapiens) (P01375 whole entry, looked up): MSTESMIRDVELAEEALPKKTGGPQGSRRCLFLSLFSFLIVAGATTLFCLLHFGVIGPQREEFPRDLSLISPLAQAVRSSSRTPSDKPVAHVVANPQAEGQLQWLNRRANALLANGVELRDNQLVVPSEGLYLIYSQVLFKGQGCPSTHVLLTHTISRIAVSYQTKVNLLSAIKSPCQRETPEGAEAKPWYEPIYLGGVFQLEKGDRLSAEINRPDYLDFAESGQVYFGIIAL
Sequence of human Retinoic Acid Receptor beta (RARb), RARB (gene 5915) (P10826 whole entry, looked up, the tested form may be a part): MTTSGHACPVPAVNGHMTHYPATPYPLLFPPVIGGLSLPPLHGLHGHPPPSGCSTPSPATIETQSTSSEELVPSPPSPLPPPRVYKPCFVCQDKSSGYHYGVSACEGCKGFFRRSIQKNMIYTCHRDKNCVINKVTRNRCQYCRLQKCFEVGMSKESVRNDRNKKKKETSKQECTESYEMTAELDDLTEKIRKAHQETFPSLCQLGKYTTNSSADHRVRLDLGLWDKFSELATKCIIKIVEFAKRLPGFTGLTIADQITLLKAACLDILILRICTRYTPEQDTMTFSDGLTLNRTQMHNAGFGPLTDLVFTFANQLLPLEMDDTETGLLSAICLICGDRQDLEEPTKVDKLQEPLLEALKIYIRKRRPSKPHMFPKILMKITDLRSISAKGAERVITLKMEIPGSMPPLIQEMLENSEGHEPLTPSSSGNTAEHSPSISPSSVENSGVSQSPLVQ
Sequence of Retinoic acid receptor RXR-alpha (Homo sapiens) (P19793 whole entry, looked up, the tested form may be a part): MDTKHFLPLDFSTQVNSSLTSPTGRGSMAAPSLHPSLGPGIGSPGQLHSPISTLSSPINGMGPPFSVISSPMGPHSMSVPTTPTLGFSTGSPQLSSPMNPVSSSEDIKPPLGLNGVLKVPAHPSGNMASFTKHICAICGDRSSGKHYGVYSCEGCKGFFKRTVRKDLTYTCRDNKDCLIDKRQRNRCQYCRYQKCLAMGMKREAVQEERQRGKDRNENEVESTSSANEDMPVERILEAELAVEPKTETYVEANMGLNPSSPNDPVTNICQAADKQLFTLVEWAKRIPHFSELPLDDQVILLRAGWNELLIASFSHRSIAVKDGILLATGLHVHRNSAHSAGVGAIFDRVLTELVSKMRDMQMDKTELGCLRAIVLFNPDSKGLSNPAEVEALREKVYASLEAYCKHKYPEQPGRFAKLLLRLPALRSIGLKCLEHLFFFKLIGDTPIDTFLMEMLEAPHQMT
Sequence of Retinoic acid receptor alpha (Homo sapiens) (P10276 whole entry, looked up, the tested form may be a part): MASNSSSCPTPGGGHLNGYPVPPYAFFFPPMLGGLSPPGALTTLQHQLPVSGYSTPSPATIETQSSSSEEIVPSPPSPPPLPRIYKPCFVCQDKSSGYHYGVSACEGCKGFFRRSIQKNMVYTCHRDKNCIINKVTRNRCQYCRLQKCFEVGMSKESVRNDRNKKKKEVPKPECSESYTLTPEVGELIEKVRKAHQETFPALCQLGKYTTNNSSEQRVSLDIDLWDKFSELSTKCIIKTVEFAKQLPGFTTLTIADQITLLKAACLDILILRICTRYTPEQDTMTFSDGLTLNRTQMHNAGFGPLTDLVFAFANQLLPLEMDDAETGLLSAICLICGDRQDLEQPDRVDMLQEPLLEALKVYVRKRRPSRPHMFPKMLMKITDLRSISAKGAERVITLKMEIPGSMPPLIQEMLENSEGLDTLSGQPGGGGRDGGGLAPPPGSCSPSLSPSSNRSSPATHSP
Sequence of Nuclear receptor subfamily 1 group I member 2 (Homo sapiens) (O75469 whole entry, looked up): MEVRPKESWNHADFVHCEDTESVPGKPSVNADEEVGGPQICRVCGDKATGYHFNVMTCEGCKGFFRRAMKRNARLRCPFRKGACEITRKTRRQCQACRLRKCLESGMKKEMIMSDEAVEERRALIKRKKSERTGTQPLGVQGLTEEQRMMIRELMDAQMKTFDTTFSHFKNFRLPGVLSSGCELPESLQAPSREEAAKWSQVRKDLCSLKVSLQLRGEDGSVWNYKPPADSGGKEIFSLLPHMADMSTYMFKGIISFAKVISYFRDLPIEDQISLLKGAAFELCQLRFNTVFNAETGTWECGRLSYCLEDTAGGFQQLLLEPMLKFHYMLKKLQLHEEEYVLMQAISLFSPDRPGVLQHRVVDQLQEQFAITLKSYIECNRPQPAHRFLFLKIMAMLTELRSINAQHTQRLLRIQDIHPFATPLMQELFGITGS
Sequence of Estrogen receptor beta (Homo sapiens) (Q92731 whole entry, looked up, the tested form may be a part): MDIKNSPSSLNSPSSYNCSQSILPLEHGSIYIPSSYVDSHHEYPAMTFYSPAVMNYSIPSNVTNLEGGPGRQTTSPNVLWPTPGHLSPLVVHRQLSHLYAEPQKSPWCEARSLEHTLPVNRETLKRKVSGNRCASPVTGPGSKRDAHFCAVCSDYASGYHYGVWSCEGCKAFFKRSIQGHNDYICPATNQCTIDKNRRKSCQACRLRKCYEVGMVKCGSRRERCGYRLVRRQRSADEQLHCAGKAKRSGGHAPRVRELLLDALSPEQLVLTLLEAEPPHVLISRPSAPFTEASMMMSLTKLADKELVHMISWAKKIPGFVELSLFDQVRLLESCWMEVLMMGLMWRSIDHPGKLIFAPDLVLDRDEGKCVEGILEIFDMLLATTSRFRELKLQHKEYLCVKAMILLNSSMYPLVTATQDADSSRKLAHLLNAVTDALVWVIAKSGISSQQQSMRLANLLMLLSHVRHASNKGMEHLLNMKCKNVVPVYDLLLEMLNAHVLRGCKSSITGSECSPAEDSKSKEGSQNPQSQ
Sequence of human Retinoic Acid Receptor gamma (RARg), RARG (gene 5916) (P13631 whole entry, looked up, the tested form may be a part): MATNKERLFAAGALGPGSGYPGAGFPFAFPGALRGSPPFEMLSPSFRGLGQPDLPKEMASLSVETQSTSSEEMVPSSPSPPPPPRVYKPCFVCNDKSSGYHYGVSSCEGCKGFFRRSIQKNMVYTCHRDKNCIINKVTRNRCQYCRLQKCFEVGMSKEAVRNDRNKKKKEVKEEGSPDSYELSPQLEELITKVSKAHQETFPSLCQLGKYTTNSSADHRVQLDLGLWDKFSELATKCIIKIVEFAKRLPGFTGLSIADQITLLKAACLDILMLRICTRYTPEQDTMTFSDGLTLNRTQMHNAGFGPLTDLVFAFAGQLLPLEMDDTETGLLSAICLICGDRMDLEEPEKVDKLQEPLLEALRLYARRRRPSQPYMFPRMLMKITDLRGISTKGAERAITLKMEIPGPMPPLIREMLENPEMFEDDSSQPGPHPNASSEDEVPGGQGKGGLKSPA
Sequence of Androgen receptor (Homo sapiens) (P10275 whole entry, looked up, the tested form may be a part): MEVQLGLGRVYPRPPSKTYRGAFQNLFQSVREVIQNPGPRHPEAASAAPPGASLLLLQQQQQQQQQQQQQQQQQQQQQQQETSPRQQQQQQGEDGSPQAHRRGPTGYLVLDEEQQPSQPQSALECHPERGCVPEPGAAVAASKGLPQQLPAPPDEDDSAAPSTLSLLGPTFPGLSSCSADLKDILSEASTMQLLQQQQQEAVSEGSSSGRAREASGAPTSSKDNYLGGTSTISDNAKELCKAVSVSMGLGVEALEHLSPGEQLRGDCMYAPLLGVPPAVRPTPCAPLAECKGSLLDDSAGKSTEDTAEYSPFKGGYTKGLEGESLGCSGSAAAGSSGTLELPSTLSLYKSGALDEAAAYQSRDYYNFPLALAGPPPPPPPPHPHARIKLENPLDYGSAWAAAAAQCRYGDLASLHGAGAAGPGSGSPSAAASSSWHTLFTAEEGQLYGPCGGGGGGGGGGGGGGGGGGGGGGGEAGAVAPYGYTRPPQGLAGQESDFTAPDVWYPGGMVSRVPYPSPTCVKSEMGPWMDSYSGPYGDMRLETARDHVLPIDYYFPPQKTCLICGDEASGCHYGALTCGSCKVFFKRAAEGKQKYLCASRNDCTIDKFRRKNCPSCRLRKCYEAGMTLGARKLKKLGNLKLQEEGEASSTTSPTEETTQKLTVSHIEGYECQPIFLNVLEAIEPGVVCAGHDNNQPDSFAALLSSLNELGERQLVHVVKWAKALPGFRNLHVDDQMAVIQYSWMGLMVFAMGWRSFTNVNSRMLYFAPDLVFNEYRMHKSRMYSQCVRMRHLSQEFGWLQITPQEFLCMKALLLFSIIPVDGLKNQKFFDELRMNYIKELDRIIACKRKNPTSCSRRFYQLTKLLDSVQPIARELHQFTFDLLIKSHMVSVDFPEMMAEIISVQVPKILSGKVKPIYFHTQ
Sequence of human Dopamine Transporter (DAT), SLC6A3 (gene 6531) (Q01959 whole entry, looked up): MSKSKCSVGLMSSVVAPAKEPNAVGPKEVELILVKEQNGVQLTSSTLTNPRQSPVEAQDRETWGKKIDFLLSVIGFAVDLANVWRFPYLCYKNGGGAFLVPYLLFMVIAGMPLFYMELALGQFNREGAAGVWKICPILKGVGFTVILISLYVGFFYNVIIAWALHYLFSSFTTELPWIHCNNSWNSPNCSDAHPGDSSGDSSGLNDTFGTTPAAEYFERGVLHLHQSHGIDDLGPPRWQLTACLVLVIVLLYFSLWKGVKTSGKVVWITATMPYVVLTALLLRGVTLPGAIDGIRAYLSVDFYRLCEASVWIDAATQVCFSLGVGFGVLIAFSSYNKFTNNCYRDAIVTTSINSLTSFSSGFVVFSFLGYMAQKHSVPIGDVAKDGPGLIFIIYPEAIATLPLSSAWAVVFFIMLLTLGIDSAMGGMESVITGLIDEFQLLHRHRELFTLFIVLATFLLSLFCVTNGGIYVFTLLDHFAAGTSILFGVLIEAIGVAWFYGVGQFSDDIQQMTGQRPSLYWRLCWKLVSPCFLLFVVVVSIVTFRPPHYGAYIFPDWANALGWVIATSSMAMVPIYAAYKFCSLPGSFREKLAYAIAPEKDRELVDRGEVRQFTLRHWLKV

COc1cc(OC)nc(Oc2cccc(Oc3nc(OC)cc(OC)n3)c2C(=O)O)n1
outcome [1]: inactive
outcome [2]: inactive
outcome [3]: inactive
outcome [4]: inactive

O=C1C=CC(=O)C=C1
AC50 [5]: 13.9 µM (active)
AC50 [6]: 10.9 µM (active) and 28 µM (active)
AC50 [7]: 24 µM (active) and 33.1 µM (active)
AC50 [8]: 34 µM (active) and 29.6 µM (active)
AC50 [9]: 31.8 µM (active) and 25.3 µM (active)
AC50 [10]: 29.2 µM (active)
AC50 [11]: 30.9 µM (active) and 20 µM (active)
AC50 [12]: 34.7 µM (active) and 30.6 µM (active)
AC50 [13]: 9.01 µM (active) and 4.78 µM (active)
outcome [14]: inactive
AC50 [15]: 30.6 µM (active) and 29 µM (active)

Nc1ccccc1
outcome [3]: inactive
outcome [4]: inactive

C=C(Cl)Cl
outcome [1]: inactive
outcome [16]: inactive
outcome [17]: inactive
outcome [18]: inactive

Oc1ccc(Cl)cc1
outcome [16]: inactive
outcome [19]: inactive
outcome [3]: inactive
outcome [4]: inactive

SCc1ccco1
outcome [1]: inactive

O=P1(NCCCl)OCCCN1CCCl (centres undefined)
outcome [17]: inactive
outcome [6]: inactive
outcome [7]: inactive
outcome [8]: inactive
outcome [9]: inactive
outcome [10]: inactive
outcome [11]: inactive
outcome [12]: inactive
outcome [13]: inactive
outcome [14]: inactive
outcome [15]: inactive

CCC(Br)(CC)C(=O)NC(N)=O
outcome [16]: inactive

CC(C)C(=O)Cl
outcome [1]: inactive

O=P(O)(Oc1ccccc1)Oc1ccccc1
outcome [2]: inactive
outcome [4]: inactive

CCc1cccc(C)c1N(C(=O)CCl)[C@@H](C)COC
outcome [16]: inactive
outcome [2]: inactive
AC50 [19]: 5.91 µM (active)
outcome [3]: inactive

Cc1cc(C)c(C2=C(OC(=O)CC(C)(C)C)C3(CCCC3)OC2=O)c(C)c1
outcome [2]: inactive
outcome [19]: inactive
outcome [3]: inactive
outcome [4]: inactive
AC50 [20]: 93.1 µM (active)

CCCC=NO
outcome [2]: inactive
outcome [3]: inactive
outcome [4]: inactive

CCOP(=O)(OCC)OCC
outcome [16]: inactive
outcome [17]: inactive
outcome [18]: inactive
outcome [2]: inactive
outcome [3]: inactive

CN(C)CCC#N
outcome [17]: inactive
outcome [18]: inactive

C=C(Cl)CCl
outcome [18]: inactive

COC(=O)c1ccccc1S(=O)(=O)NC(=O)Nc1nc(C)cc(C)n1
outcome [16]: inactive
outcome [18]: inactive

Nc1ccccc1C(=O)OCCc1ccccc1
outcome [16]: inactive
outcome [17]: inactive

CCOP(O)OCC
outcome [2]: inactive
outcome [4]: inactive

O=[N+]([O-])C=Cc1ccccc1
AC50 [5]: 25 µM (active)

O=C(NC(=O)c1c(F)cccc1F)Nc1ccc(Oc2ccc(C(F)(F)F)cc2Cl)cc1F
outcome [16]: inactive
outcome [17]: inactive
outcome [18]: inactive

CC1CCCC1.[C-]#[O+].[C-]#[O+].[C-]#[O+].[Mn]
outcome [16]: inactive
outcome [18]: inactive

Nc1ccc(-c2ccc(N)c(N)c2)cc1N
outcome [17]: inactive
